Assay results reported in PubChem BioAssay (NCI).
Compounds without any hit were thinned out: in the full panel of roughly 83,000, 20% have a hit.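 Results are percent growth after 48 hours of single-concentration exposure. 100 means growth as in untreated cells, lower positive values show inhibition; negative values down to -100 show cell death.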 Unmarked numbers belong to inactive results. The source made the active and inactive calls. The calls were made as follows: active = growth percent below 10; inactive = the rest.

Columns and labels:
Assay in all cases: NCI-60 one-dose screen, 48 h (100 = growth as untreated, 0 = no growth, -100 = all killed)
Details in all cases: 10 µM unless noted
T-47D breast = test system: T-47D breast
BT-549 breast = test system: BT-549 breast
MDA-MB-435 melanoma = test system: MDA-MB-435 melanoma
SW-620 colon = test system: SW-620 colon
MCF7 breast = test system: MCF7 breast
HCT-116 colon = test system: HCT-116 colon
HCC-2998 colon = test system: HCC-2998 colon
KM12 colon = test system: KM12 colon

SMILES | growth (T-47D breast) | growth (BT-549 breast) | growth (MDA-MB-435 melanoma) | growth (SW-620 colon) | growth (MCF7 breast) | growth (HCT-116 colon) | growth (HCC-2998 colon) | growth (KM12 colon)
Nc1nc(N)nc(NCc2ccccc2)n1 | 98.2% | 106% | 112% | 112% | 95.8% | 106% | 94.7% | 104%
C=C1C(=O)O[C@H]2[C@H]1CC/C(CNC(=O)/C=C/c1ccccc1F)=C\CC[C@@]1(C)O[C@@H]21 | -0.591% (active) | -6.02% (active) | 23.1% | -54.3% (active) | -12.3% (active) | -34.9% (active) | 50.4% | 74.2%
C#Cc1cccc(NC(=O)Nc2ccc(NC(=O)CCl)cc2)c1 | -40.2% [8.25 µM] (active) | -64.2% [8.25 µM] (active) | 21.7% [8.25 µM] | -61.7% [8.25 µM] (active) | 14.1% [8.25 µM] | -0.386% [8.25 µM] (active) | 82.6% [8.25 µM] | -27.2% [8.25 µM] (active)
CS(=O)(=O)c1ccc(-c2cc(-c3nnc(SCC(=O)Nc4ccc(C(=O)/C=C/c5ccc(Cl)cc5)cc4)n3-c3ccccc3)c3ccccc3n2)cc1 | 87% | 108% | 101% | 96.9% | 92.5% | 92.7% | 106% | 96.8%
CCCCCOc1ccc(/C=N/Nc2cc(C)nc3ccc(Br)cc23)cc1 | 83.4% | 103% | -46.9% (active) | -61.2% (active) | -73% (active) | -79.9% (active) | -58.3% (active) | -65.5% (active)
O=C(Nc1ccc2ncnc(Nc3ccc(Oc4cccc(F)c4)c(Cl)c3)c2c1)c1ccc(CN2CCOCC2)cc1 | -9.3% (active) | 19.9% | 22% | 38.7% | 10.5% | 13.7% | 69% | 24.6%
Cc1nc2sc(C(=O)Nc3ccccc3)c(N)c2cc1C(=O)c1ccc(C(F)(F)F)cc1 | 97.2% | 100% | 94.1% | 99.5% | 90.7% | 76.8% | 104% | 108%
CCC1(CC)NC(=O)c2c(c3ccc(Cl)c(Cl)c3n2C)C1C#N (stereo not drawn) | 78.5% | 90.6% | 99.2% | 102% | 97.9% | 76.3% | 97.5% | 99.4%
C=C1C(=O)O[C@H]2[C@H]1CC/C(COC(=O)NCCc1c[nH]c3ccc(Cl)cc13)=C\CC[C@@]1(C)O[C@@H]21 | -40% (active) | -52.9% (active) | -91.5% (active) | -87.4% (active) | 8.5% (active) | -88.9% (active) | 55.1% | 11.3%
CCOC(=O)c1c(SC)nn(-c2cc(=O)[nH]c3ccc(Br)cc23)c1N | 92.9% | 116% | 107% | 94.2% | 93.4% | 89.5% | 102% | 99%
COc1cc(Nc2cc(O)c3c(=O)cc(-c4ccccc4)oc3c2)cc(OC)c1 | 55.2% | 80.2% | 4.04% (active) | 24.9% | 23.5% | 13% | 32.4% | 21%
Nc1c(C(=O)Nc2cccc3ccncc23)sc2nc3c(cc12)C(=O)CCC3 | 48.5% | 50.6% | -35% (active) | 31.1% | 21.5% | 43.4% | 77.2% | 30.8%
CN1CCN(c2cc(F)c(NC3=C(Cl)C(=O)c4ncccc4C3=O)c(F)c2)CC1 | -32.5% (active) | 80.5% | -75.8% (active) | -76.6% (active) | -58.2% (active) | -69.7% (active) | 61.9% | 82.4%
COc1ccc(/C=N/NC(=O)c2cccc3cc[nH]c23)cc1O | 41.4% | 55.9% | -21.4% (active) | 29.8% | 8.85% (active) | 21.8% | 55.4% | 29.8%
O=c1nc2n(nc1/C=C/c1ccco1)CC(c1ccc(Cl)cc1)=NN2 | 49.7% | 84.1% | 110% | 102% | 22.2% | 99% | 110% | 115%
C=C1C(=O)O[C@H]2[C@H]1CC/C(COC(=O)CCCc1c[nH]c3ccccc13)=C\CC[C@@]1(C)O[C@@H]21 | 57.3% | 41.1% | 60.3% | 24.9% | 11% | -77.5% (active) | 102% | 85.7%

SMILES | growth (T-47D breast) | growth (BT-549 breast) | growth (MDA-MB-435 melanoma) | growth (SW-620 colon) | growth (MCF7 breast) | growth (HCT-116 colon) | growth (HCC-2998 colon) | growth (KM12 colon)
CC(N)C(=O)NNc1n[nH]c(=S)n1N (stereo not drawn) | 98.6% | 87.1% | 96.1% | 93.1% | 93.7% | 103% | 102% | 102%
Cc1ccc(S(=O)(=O)Nc2ccc(Cl)cc2)cc1 | 106% | 106% | 101% | 105% | 93.7% | 97.4% | 104% | 105%
CNC(=O)c1c(NC(=O)c2ccc(C(C)C)cc2)sc2c(CN(C)C)c(O)ccc12 | 80.6% | 87.9% | 89.8% | 17.2% | 68.6% | 46.1% | 55.4% | 66.2%
O=C(Cc1ccc(/C=C/C(=O)c2ncc[nH]2)cc1)Nc1ccc(C(F)(F)F)cc1 | 29.2% | 44% | -1.95% (active) | -16.1% (active) | 10.3% | -58.7% (active) | 59.3% | -41.3% (active)
O=C1NC(=O)C(=Cc2cn(Cc3ccccn3)c3ccccc23)C(=O)N1 | 100% | 98.8% | 101% | 105% | 87.6% | 100% | 105% | 106%
CN1CCN(CCCOc2ccc3ncnc(Nc4ccc(Oc5cccc(C(F)(F)F)c5)c(Cl)c4)c3c2)CC1 | 19.2% | 69.9% | -82% (active) | -71.6% (active) | -28.7% (active) | -62% (active) | -66.2% (active) | -3.45% (active)
O=C(Nc1ccc2ncnc(Nc3ccc(Oc4cccc(F)c4)c(Cl)c3)c2c1)c1ccc(CNCCO)cc1 | 42.6% | 85.5% | -86.3% (active) | -74% (active) | -67.2% (active) | -46.5% (active) | -8.44% (active) | 12.9%
O=C1NC(=S)NC(=O)C1=Cc1cccc(C=C2C(=O)NC(=S)NC2=O)c1 | 97.7% | 87.5% | 108% | 106% | 96.8% | -76% (active) | 107% | 107%
COc1ccc(-c2ncc(-c3ccccc3)[nH]2)cc1OC | 102% | 240% | 104% | 108% | 83.6% | 117% | 120% | 105%
ClCC1(Cn2cnc3c(Cl)nc(Cl)nc32)COC1 | 72% | 108% | 87.6% | 66.3% | 76.1% | 13.7% | -6.15% (active) | 97.5%
CC(=O)O[C@H]1CC[C@@]2(C)[C@@H](CC[C@@H]3[C@@H]2CC[C@@]2(C)[C@H]3CC[C@]2(O)C(C)=O)C1 | 103% | 92.5% | 104% | 104% | 105% | 99.1% | 96.5% | 107%
CCOC(=O)N1CCc2c(sc3nc4nc[nH]n4c(=O)c23)C1 | 88.9% | 95.8% | 103% | 102% | 93.5% | 95.7% | 98.6% | 97.1%
COc1ccc(OC)c(/C=C/[C@H]2O[C@@H](C)[C@H](O)[C@@H]2O)c1 | 96% | 104% | 100% | 113% | 101% | 101% | 108% | 112%
O=C(N/N=C/c1ccncc1)c1ccccc1Nc1cccc(C(F)(F)F)c1 | 58.2% | 69.3% | 112% | 95.7% | 104% | 69.2% | 77.8% | 77.8%
COC(=O)CCCCCCCCC1(C)C=CC(C(C)O)=CC1 (stereo not drawn) | 99.9% | 108% | 112% | 91.2% | 101% | 99.7% | 98.7% | 99.8%
